Consider 40 molecules from PubChem BioAssay (NCI).

“And” between values parts separate entries of the source, which are not always exact repeats. Identical values can stand only once. About 83,000 compounds went through this panel and 20% of them were active in at least one assay; those are over-represented in the sample as a whole.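 Single-dose data. Exposure time 48 hours. Values below 10 considered active.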 The source made the active and inactive calls.

For this assay, the system named is MDA-MB-468 breast. Briefly: NCI-60 one-dose screen, 48 h (100 = growth as untreated, 0 = no growth, -100 = all killed). Particulars: 10 µM unless noted.
Take `O=C(Nc1ccc2ncnc(Nc3ccc(F)c(Cl)c3)c2c1)c1cccs1`: the growth is -23.8% (active). Take `C=C(C)[C@@H]1CC[C@]2(C(N)=O)CC[C@]3(C)[C@H](CC[C@@H]4[C@@]5(C)CC[C@H](OCCC#N)C(C)(C)[C@@H]5CC[C@]43C)[C@@H]12`: the growth was 72.2% (inactive). The value for `O=C(CCCNC(=O)c1nc(-c2ccccc2)n(-c2ccccc2)n1)NO` was 98.8% (inactive).

With `C=C[C@@H]1C[C@H](O)Cc2c(C)cc(C)cc2N1`, the growth was 91.9% (inactive).

Take `CC(C)=CC(=O)OC(=O)C=C(C)C`: the growth was 92.9% (inactive). The value for `O=C1c2ccccc2-c2cn(Cc3ccccc3)c3cccc(c23)C1c1cccnc1` (stereo not given) was 27.9% (inactive). Take `CCc1ncnc2c1ccn2C(C)c1ccc(OC)c(F)c1` (stereo not given): the growth is -1.21% (active). The value for `COc1cc(C)c(Cc2cnc(N)nc2N)cc1OC` was 116% (inactive); that for `COc1ccc(C2Nc3nc(OC)n(C)c(=O)c3N=C3c4ccccc4C(=O)C32)cc1` (stereo not given) was 104% (inactive); that for `CC(=O)[C@H]1CC[C@H]2[C@@H]3C[C@H](C)C4=CC(=O)CC[C@]4(C)[C@H]3C(=O)C[C@]12C` was 106% (inactive). The value for `COc1ccc(/C=C(/C(=O)N2CCN(c3ccccc3)CC2)c2cc(OC)c(OC)c(OC)c2)cc1O` was 17.6% (inactive); that for `CC1=CC(=O)OC1C/C=C(\C)CCC1[C@@]2(C)CCC[C@@](C)(C(=O)O)C2CC[C@@]1(C)O` (stereo not given in full) was 102% (inactive); that for `COc1cc(/C=C/c2nc(Nc3ccc(S(=O)(=O)Nc4cc(C)on4)cc3)c3ccccc3n2)ccc1O` was -7.09% (active). In the case of `O=c1cc(CSc2nnc(SCc3cc(=O)oc4c3ccc3ccccc34)o2)c2ccc3ccccc3c2o1`, the growth is 110% (inactive). The value for `CNc1ccc(Cl)cc1S(=O)(=O)c1ccccc1[N+](=O)[O-]` was 72.7% (inactive); that for `COC(=O)c1cc(O)c2c(c1C(=O)OC)C[C@H]1[C@@H]3CC=C4C[C@@H](O)CC[C@]4(C)[C@H]3CC[C@]21C` was 35.3% (inactive).

As for `NS(=O)(=O)c1ccc(CCN2C(=O)C=CC2=O)cc1`, the growth was 103% (inactive). The value for `CC(C)OCC(CCl)OC(=O)Nc1ccccc1` (stereo not given) was 112% (inactive); that for `COc1cc(CN2CCO[C@H](COc3cccc(F)c3)C2)ccc1Cl` was 11.4% (inactive). The value for `COc1ccc(C2CC(=O)Nc3c2c(C)nn3-c2nc3ccccc3[nH]2)cc1OC` (stereo not given) was 59.6% (inactive); that for `O=C1C=C(Nc2ccccc2)c2ccccc2C1=O` was 78% (inactive) and 76.9% (inactive); that for `C=C1C(=O)C2CCC1C2` (stereo not given) was 110% (inactive). Regarding `CCc1cccc2c3c(sc12)C(c1ccc(Cl)cc1)C(C#N)=C(N)O3` (stereo not given), the growth was -7.98% (active).

`COc1cccc(/C=C2\COc3ccc(O)c(O)c3C2=O)c1`: the growth was -11.1% (active). The value for `O=C(NC(=O)c1ccc(F)c(Cl)c1)NC1CC1` was 103% (inactive) and 87.4% (inactive). The value for `C#C[C@]1(O)CC[C@H]2[C@@H]3CC=C4c5sc(Nc6cccc(C)n6)nc5CC[C@]4(C)[C@H]3CC[C@@]21C` was 35.7% (inactive).

Turning to `Cc1nc(-c2ccc(Cl)cc2)ccc1NC(=O)Nc1cccc(C(F)(F)F)c1`, the growth was 98.5% (inactive). The value for `Cn1c2ccccc2c2c3c(c4c5ccccc5[nH]c4c21)C(=O)N(N)C3=O` was -37.5% (active). As for `COC(=O)C(C)NS(=O)(=O)/N=C1\NC(=O)NC1=C(Cl)Cl` (stereo not given), the growth is 91.4% (inactive). The value for `Cc1ccc(-[n+]2c3cc(N)c(C)cc3nc3cc(C)c(Nc4ccccc4)cc32)cc1` was -86.2% (active); that for `O=C1NC(=S)S/C1=C\N1N=C(c2ccc(Cl)cc2)CC1c1ccc(F)cc1` (stereo not given) was 92.3% (inactive); that for `Oc1ccc(Nc2ccc3ccccc3c2)cc1` was 30.5% (inactive). `O=C(Nc1ccncc1)C(=O)c1cn(S(=O)(=O)c2ccc(F)cc2)c2ccccc12`: the growth was 14.9% (inactive). The value for `O=C(O)C1CCC(=O)N1C(=O)OCc1ccccc1` (stereo not given) was 106% (inactive). As to `COc1ccc(-c2[nH]ncc2/C=C/c2cc(C(F)(F)F)[nH]c(=O)n2)cc1`, the growth is 96.1% (inactive). The value for `Cc1cc2nc(C(Cl)Cl)nc(-c3ccccc3)n2n1` was -20.7% (active); that for `N#CC1=C(N)Oc2c(ccc3ccccc23)C1c1cc(=O)oc2ccc(Cl)cc12` (stereo not given) was 62% (inactive). The value for `CC(C)(C)c1cc(C(=O)Nc2ccc(C(=O)NCCN)cc2)cc(C(C)(C)C)c1` was -39.5% (active). On to `CCO/C=N/C1=C(C#N)C(c2ccc(OC)cc2)c2sc3c(C)cccc3c2O1` (stereo not given), for which the growth is -13% (active). The value for `Clc1ccc(Nc2nccc(Nc3ccc4[nH]ncc4c3)n2)cc1` was 33.6% (inactive).
